“And” between values parts separate entries of the source, which are not always exact repeats. Equal values may be shown once. Inconclusive results are not listed. Values without a mark were called inactive. The source made the active and inactive calls. Calls follow the shape of the dose curve; as a rule, active = well fitted activation curve with a large enough effect; inconclusive = small, poorly fitted or top-dose-only effect; inactive = flat fitted curve, though single readings scatter.

This assay is described as follows: Cellular Toxicity (caspase-3) Jurkat (AID 655).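 Also: cells exposed to compound for 16 h at 37 °C before reading.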 Particulars: Jurkat caspase-3 activation, luminescence, DMSO = 0%, tamoxifen = 100%; at 92.2 µM (top of the series). From the text:
NIH Chemical Genomics Center [NCGC]
NIH Molecular Libraries Screening Centers Network [MLSCN]
National Institutes of Environmental Health Sciences [NIEHS]
National Toxicology Program [NTP]
We have developed a 1536-well cell-based assay for quantitative high throughput screening (qHTS) against a number of cell lines to determine in vitro caspase 3/7 of small molecules. This particular assay uses the Jurkat cell line which is derived from human T cell leukemia.
NCGC Assay Protocol Summary:
The Caspase-Glo 3/7 assay (Promega) is a homogeneous method to measure caspase-3 and caspase-7 activities in cultured cells. The quantitation of caspase 3/7 activity is based on the cleavage of a peptide-aminoluciferin substrate. After caspase cleaves the substrate the free aminoluciferin is liberated and serves as the substrate of luciferase, which generates the light. The luminescent signal is proportional to amount of caspase 3/7 activity present.
Using the Caspase-Glo 3/7 assay, the amount of caspase 3/7 activity was measured in the Jurkat cell line with complete culture medium following compound treatment for 16 hours. The assay was performed in opaque white 1536-well plates. In the screen, tamoxifen and doxorubicin were used as positive controls. Library compounds were measured for their ability to cause the activation of caspase 3/7 in the cell line, as reflected by an increase in luminescence signal, in a concentration-dependent manner. Data were normalized to the controls for basal activity (DMSO only) and 100% stimulation (100 uM tamoxifen). AC50 values were determined from concentration-response data modeled with the standard Hill equation.
qHTS protocol for caspase 3/7 assay in Jurkat cells
[Step] [Parameter] [Value] [Description]
1. Reagent; 5 uL; 5000 Jurkat cells/well
3. Controls; 23 nL; Tamoxifen 0.23 uM to 100 uM & Doxorubicin 7.0 pM to 100 uM
4. Time; 16 hr; 37 °C incubation
5. Reagent; 5 uL; Caspase-Glo 3/7 reagent
6. Time; 20 min; Room Temperature
7. Detection; Luminescence; Viewlux plate reader
Keywords: caspase 3/7, apoptosis, Jurkat cell line, luminescence, NTPHTS, NTPHTS_NCGC, NIEHS, EPA, DSSTox, MLSMR, MLSCN, NIH Roadmap, qHTS, NCGC
As to `O=S1OCC2C(CO1)C1(Cl)C(Cl)=C(Cl)C2(Cl)C1(Cl)Cl` (stereo not given), the caspase-3 activation is 10.8%.
Next, `ClC(Cl)=C(Cl)Cl`: -0.349% and -0.592%.
Next, `Oc1ccc(Cl)cc1Cl`: 3.55%; `COC(=O)NC(=S)Nc1ccccc1NC(=S)NC(=O)OC`: 2.97%.
For `Clc1cccc(C(Cl)(Cl)Cl)n1`, the caspase-3 activation is -0.503%.
Next, `c1ccc(OP(Oc2ccccc2)Oc2ccccc2)cc1`: -1.12%; `Nc1c(Cl)c(Cl)nc(C(=O)O)c1Cl`: 0.643%.
On to `Clc1cc(Cl)c(-c2cc(Cl)c(Cl)cc2Cl)cc1Cl`, for which the caspase-3 activation was 0.996%.
Next, `O=NN(c1ccccc1)c1ccccc1`: 3.48%; `ClC(Cl)=C(c1ccc(Cl)cc1)c1ccc(Cl)cc1`: 0.557% and 1.81%.
`CCSC(=O)Cl`: the caspase-3 activation was -0.54%.
Next, `N#CCCCl`: -0.233% and -1.87%; `ClC1=C(Cl)C2(Cl)C3C4C=CC(C4)C3C1(Cl)C2(Cl)Cl` (stereo not given): 6.54%; `COc1ccc(C=O)cc1OC`: 1.2%.
For the compound `ClC(Cl)=C(Cl)C(Cl)=C(Cl)Cl`, the caspase-3 activation is -0.64%.
Consider `COC1=CC(=O)O[C@@H](/C=C/c2ccc3c(c2)OCO3)C1`, for which the caspase-3 activation was -10%.
Regarding `CCNc1nc(Cl)nc(NC(C)C)n1`, the caspase-3 activation was 0.071%.
As for `C=C(C)C(=O)OCC1CO1` (stereo not given), the caspase-3 activation is 1.42%.
Next, `CCC[CH2][Sn]([Cl])([Cl])[Cl]`: 1.34%; `O=[N+]([O-])c1cccc2ccccc12`: -1.75%; `ClC(Cl)(Cl)c1ccccc1`: 18.2% and -0.502%.
Next, `c1ccc2c(c1)CCCC2`: -0.484%; `CCCCOCCOP(=O)(OCCOCCCC)OCCOCCCC`: 1.12%; `Cc1ccc([N+](=O)[O-])cc1C`: -0.46%.
In the case of `CCN(CC)c1ccccc1`, the caspase-3 activation is -0.552%.
As for `c1nc[nH]n1`, the caspase-3 activation is 0.542%.
Next, `CNC(=O)O/N=C/C(C)(C)SC`: -0.602%; `CC(C)(C)OO`: 16.6% and 4.19%.
Next, `C/C=C/c1ccc2c(c1)OCO2`: 2.64%; `C=CCc1ccc2c(c1)OCO2`: 1.31%.
Regarding `Clc1nc(Cl)nc(Nc2ccccc2Cl)n1`, the caspase-3 activation was 0.489%.
Next, `c1ccc(N=Nc2ccccc2)cc1`: 92% (active).
On to `C=CCc1ccc(OC)cc1`, for which the caspase-3 activation is 0.324%.
Next, `COP(=S)(OC)Oc1ccc([N+](=O)[O-])cc1`: 4.38%; `C=CC(=C)C`: 0.843%; `CC(=O)[O-].CC(=O)[O-].O.O.O.[Pb+2]`: 1.15% and 0.852%.
`CCCCOC(=O)c1ccccc1C(=O)OCCCC`: the caspase-3 activation was -1.56%.
Consider `CCOc1ccc(N)cc1`, for which the caspase-3 activation is -0.901%.
Next, `CC(Cl)Cl`: 1.86%.
Consider `CCCOC(=O)c1ccccc1C(=O)OCCC`, for which the caspase-3 activation was -1.2%.

The values are drawn from PubChem BioAssay (NCATS).
